RORg inh: qHTS for inhibitors of ROR gamma transcriptional activity | Nuclear receptor ROR-gamma (Mus musculus), P51450 | Drosophila S2 Gal4-RORgamma UAS-luciferase reporter, 20 h | Potency, µM (top dose mostly 53.6 µM), inactives show at the top dose activity change, negative = inhibition, hits mostly inhibitors | actives 5.4% (n = 310,000) | AID 2551, 2010; also: potency is read from the fitted curve at half-maximal effect; % is scaled to controls: 0 for no effect and ±100 for the full control effect; nearly all actives have a fitted effect of over 60% in size
Target sequence (P51450 whole entry, looked up, the tested form may be a part): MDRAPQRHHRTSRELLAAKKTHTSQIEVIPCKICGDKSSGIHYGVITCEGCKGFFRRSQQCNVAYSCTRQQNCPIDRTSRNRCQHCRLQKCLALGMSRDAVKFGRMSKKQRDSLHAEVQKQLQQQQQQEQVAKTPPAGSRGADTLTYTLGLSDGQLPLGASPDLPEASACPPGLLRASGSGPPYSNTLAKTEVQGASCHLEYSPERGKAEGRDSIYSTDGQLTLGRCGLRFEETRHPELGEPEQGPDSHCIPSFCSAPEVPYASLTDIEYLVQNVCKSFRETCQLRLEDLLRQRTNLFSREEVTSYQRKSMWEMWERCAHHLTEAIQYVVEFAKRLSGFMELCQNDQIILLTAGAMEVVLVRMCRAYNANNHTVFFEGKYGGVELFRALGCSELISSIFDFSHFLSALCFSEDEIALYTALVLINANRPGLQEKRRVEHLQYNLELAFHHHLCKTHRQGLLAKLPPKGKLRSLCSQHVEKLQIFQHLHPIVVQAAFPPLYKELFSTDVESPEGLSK
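A Gal4/UAS one-hybrid system in insect cells: metallothionein-promoter Gal4–ROR gamma fusion plus Photinus luciferase reporter. Copper sulfate 700 uM final, 20 hr ambient incubation, luminescent detection after 10 min with reagent.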
SW480 rereplic: A quantitative high throughput screen for small molecules that induce DNA re-replication in SW480 colon adenocarcinoma cells; SW480 DNA re-replication, Hoechst DNA content imaging, 48 h; Potency, µM (top dose mostly 46.1 µM), inactives show at the highest dose re-replication activation, hits mostly activators; actives 1.8% (n = 340,000); AID 624297, 2012; also: potency is read from the fitted curve at half-maximal effect; % of control where 0% means no effect; nearly all actives have a fitted effect of over 55% in size
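Cells (250 per well) received 23 nL compound or DMSO by pin tool and were kept 48 hr at 37 C, 5% CO2. Nuclei were then stained with Hoechst for 40 min and scanned for DNA content.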
MCF10A rerep: A quantitative high throughput screen for small molecules that induce DNA re-replication in MCF 10a normal breast cells. MCF 10A DNA re-replication, Hoechst nuclear intensity, 48 h. Potency, µM (titrated, usually from 46.1 µM), without a hit: at the top dose activity, positive = re-replication, usual class: activators. actives 2.9% (n = 350,000); also: potency is read from the fitted curve at half-maximal effect; % of control where 0% means no effect; nearly all actives have a fitted effect of over 50% in size
Giardia killer: Small Molecules that selectively kill Giardia lamblia: qHTS; Giardia lamblia trophozoite viability; actives 0.15% (n = 340,000); activity change, % at 7.66 µM, hits read low; AID 540267, 2011; in the data active = activity change below about -80%; inconclusive = between about -30% and that limit;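 also: parasites exposed to compound for two days anaerobically before the ATP read; % is scaled to controls: 0 for no effect and ±100 for the full control effect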
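Anaerobic 48 hrs incubation at 37 deg C of 100 trophozoites/well with test compounds; ATPLite 1-Step luminescence, 15-30 min RT, reports cellular ATP as viability.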
Chronic BCR inh: qHTS Assay to Find Inhibitors of Chronic Active B-Cell Receptor Signaling; AID 493014, 2011; ABC-DLBCL IkBa-CBG/CBR reporter, luminescence ratio, 4 h; Potency, µM (doses to about 46.1 µM), for inactives: at the top dose activity change, negative = inhibition, hits mostly inhibitors; actives 0.05% (n = 340,000); active = well fitted inhibition curve with a large enough effect in the signal ratio, with a control signal flat, not every such curve was filed as active; inconclusive = small, poorly fitted or top-dose-only effect, or effect the other way, or a change in a side signal; the % refers to the signal ratio;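 also: potency is read from the fitted curve at half-maximal effect; plate controls were basal doxycycline-induced cells for no effect and cells given 10 µM MG132 for full effect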
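TMD8 human ABC-DLBCL cells with doxycycline-inducible IκBα–green luciferase fusion and unfused red luciferase, in 0.5% FBS medium; compounds up to 46 uM, 4 h at 37C. Green/red luminescence ratio, filter-overlap corrected, fitted to concentration-response curves.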
VP16 counter: VP16 counterscreen qHTS for inhibitors of ROR gamma transcriptional activity; Potency, µM (series often up to 53.6 µM), without a hit: at the highest dose activity, negative = inhibition, actives largely listed as inhibitors; AID 2546, 2010; actives 3.5% (n = 310,000); Drosophila S2 Gal4-VP16 UAS-luciferase, luminescence, 20 h;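 also: Gal4-VP16 expression switched on by copper sulfate through the metallothionein promoter; potency is read from the fitted curve at half-maximal effect; % is scaled to controls: 0 for no effect and ±100 for the full control effect; nearly all actives have a fitted effect of over 50% in size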
* marks the source's active call; other numbers are inactive results; ! = not active in a repeat; [ ] = another dose, or the depositor's remark. The list is not random: actives were taken first. Their share in the collection is about 8.3%. Unless noted, calls follow the shape of the dose curve; as a rule, active = well fitted curve in the direction sought with a large enough effect; inconclusive = small, poorly fitted or top-dose-only effect, or another doubt; inactive = no such curve, though single readings can be large; an effect the other way counts as inactive or inconclusive.

Cc1csc(NC(=O)c2ccc(C)c([N+](=O)[O-])c2)n1 was read as RORg inh inconclusive, SW480 rereplic -5%, MCF10A rerep 10%, Giardia killer 19, Chronic BCR inh 10% and VP16 counter 14µM*.
c1ccc2c(c1)Cc1cc3ccccc3nc1-2 was read as RORg inh 11µM*!, SW480 rereplic -2%, MCF10A rerep 3%, Giardia killer 2, Chronic BCR inh inconclusive and VP16 counter inconclusive.
`OCCC1CN(Cc2nc(-c3ccccc3)cs2)CCN1CCc1ccccc1` (centres undefined) gave RORg inh 4%, SW480 rereplic -6%, MCF10A rerep 2.9µM*, Giardia killer 8, Chronic BCR inh 0% and VP16 counter 4%.
For Oc1ccccc1C=NNc1nc2ccccc2s1 the results were SW480 rereplic inconclusive, MCF10A rerep -8% and Giardia killer -8.
Cc1ccc(N(C)S(=O)(=O)c2cccc(C(=O)Nc3nnc(C4CC4)s3)c2)cc1 was read as RORg inh 11µM*, SW480 rereplic 19%[1.84 µM], MCF10A rerep inconclusive, Giardia killer -4, Chronic BCR inh 10% and VP16 counter -8%.
Screening COc1ccc(/C=C/c2ccc3cccc(O)c3n2)cc1Br returned RORg inh 2µM*, SW480 rereplic 10%, MCF10A rerep 6%, Giardia killer -1, Chronic BCR inh inconclusive and VP16 counter 3.2µM*.
Screening O=C(NNC(=O)c1nc(Cl)ccc1Cl)c1ccc(F)cc1 returned RORg inh 11µM*, SW480 rereplic -13%, MCF10A rerep 27%, Giardia killer 5, Chronic BCR inh inconclusive and VP16 counter inconclusive.
CS(=O)(=O)N1CCCC(C(=O)Nc2cccc(F)c2)C1 (centres undefined) was read as RORg inh -26%, SW480 rereplic 8%, MCF10A rerep 11%, Giardia killer 4, Chronic BCR inh -1% and VP16 counter 2%.
For COc1ccc(NC(=O)c2cc(-c3ccccc3Cl)on2)cc1OC the results were RORg inh 5%, SW480 rereplic 1%, MCF10A rerep 0%, Giardia killer 1, Chronic BCR inh -2% and VP16 counter -7%.
For CC(C)C(=O)OC/C(O)=C(\C#N)c1nc2ccccc2[nH]1 the results were RORg inh 6.3µM*, SW480 rereplic -8%, MCF10A rerep 8%, Giardia killer 8, Chronic BCR inh inconclusive and VP16 counter 10µM*.
For COc1ccc(/C=N/NC(=O)CN(C)C(=O)OCc2ccccc2)cc1OC the results were RORg inh -7%, SW480 rereplic 0%, MCF10A rerep 6%, Giardia killer -6, Chronic BCR inh inconclusive and VP16 counter -2%.
CCn1c(C(=O)N2CCCC(C(=O)NCCCc3ccccc3)C2)cc2sccc21 (centres undefined) was read as RORg inh inconclusive, SW480 rereplic 11%, MCF10A rerep inconclusive, Giardia killer -6, Chronic BCR inh inconclusive and VP16 counter 11µM*.
For c1ccc2[nH]ccc2c1 the results were RORg inh 9%, SW480 rereplic -4%, MCF10A rerep -4% and VP16 counter -2%.
`Cc1cc(C)[n+]2[nH]c(N)c(N=Nc3ccccc3)c2n1` gave RORg inh -34%, SW480 rereplic -38%, MCF10A rerep 0%, Giardia killer -13, Chronic BCR inh inconclusive and VP16 counter -2%.
Screening COc1ccc(-c2cn3ccccc3n2)cc1 returned RORg inh 6.3µM*, SW480 rereplic -5%, MCF10A rerep -1%, Giardia killer inconclusive, Chronic BCR inh inconclusive and VP16 counter 13µM*.
Screening Cc1nnc(Nc2ccc(Cl)c(C(F)(F)F)c2)[nH]c1=O returned RORg inh -26%, SW480 rereplic 10%, MCF10A rerep inconclusive, Giardia killer 11, Chronic BCR inh inconclusive and VP16 counter 10%.
For Fc1cccc(NC(=S)N2CCn3cccc3C2c2cccnc2)c1 (centres undefined) the results were RORg inh 9%, SW480 rereplic 15%, MCF10A rerep 2%, Giardia killer 0, Chronic BCR inh inconclusive and VP16 counter -1%.
COCCCNC(=S)N(CCO)Cc1cc2cc3c(cc2[nH]c1=O)OCCO3 was read as RORg inh 19%, SW480 rereplic -69%, MCF10A rerep 0.65µM*, Giardia killer -2, Chronic BCR inh inconclusive and VP16 counter -7%.
For Cc1ccc(C2=NNC(=Nc3ccc(F)cc3)SC2)cc1 the results were RORg inh inconclusive, SW480 rereplic 25%, MCF10A rerep -8%, Giardia killer 8, Chronic BCR inh inconclusive and VP16 counter inconclusive.
`C/C(=N\NC(=O)c1ccc(N2CCCC2=O)cc1)c1ccc(O)cc1O` gave RORg inh 19%, SW480 rereplic 9.2µM*, MCF10A rerep 8%, Giardia killer 30, Chronic BCR inh -10% and VP16 counter 0%.
For Cc1ccc(/C(N)=N/OC(=O)c2ccc3c(c2)OCO3)cc1 the results were RORg inh inconclusive, SW480 rereplic -4%, MCF10A rerep inconclusive, Giardia killer -3, Chronic BCR inh 3% and VP16 counter inconclusive.
For COc1ccc(SCCN2CC[C@@H](O)CCC2=O)cc1 the results were SW480 rereplic 3%, MCF10A rerep 20%, Giardia killer -19 and Chronic BCR inh 6%.
`CCCn1ncc(CN2CCN(CCc3ccccc3)C(CCO)C2)c1C` (centres undefined) gave RORg inh 11%, SW480 rereplic 1%, MCF10A rerep 13%, Giardia killer -6, Chronic BCR inh -2% and VP16 counter -3%.
For Cc1ccc(C2=NNC(c3cccc(F)c3)S2)cc1 (centres undefined) the results were RORg inh 6.3µM*, SW480 rereplic -2%, MCF10A rerep 8%, Giardia killer 3, Chronic BCR inh inconclusive and VP16 counter 7.1µM*.
`O=C/C(=C\Nc1ccc(Cl)cn1)c1nc2ccccc2o1` gave RORg inh 14µM*, SW480 rereplic 13%, MCF10A rerep inconclusive, Giardia killer 15, Chronic BCR inh inconclusive and VP16 counter 22µM*.
Screening Cc1ccccc1C(=O)N1CCN(c2ccc(NC(=S)NC(=O)c3ccco3)cc2)CC1 returned RORg inh 16µM*, SW480 rereplic -14%, MCF10A rerep 15%, Giardia killer inconclusive, Chronic BCR inh inconclusive and VP16 counter inconclusive.
For CCCCC1=CC2=C(c3ccco3)C(=O)C(C)(OC(=O)c3cccs3)C(=O)C2=CO1 (centres undefined) the results were RORg inh -1% and VP16 counter -3%.
